Test results taken from PubChem BioAssay (EPA / NIEHS).
Inconclusive results are not listed. Activity calls are given as the source filed them. How the source made its calls, unless noted: active means hit-call score of the fitted dose curve at least 0.9, where 1 is the maximum; inconclusive means response in the unintended direction; inactive means score below 0.9.

Tested on: not listed separately
Assay: CCTE_Shafer_MEA_dev_network_spike_peak: CCTE's Neural Network Formation Assay for Mean Number of Electrodes in Network Spike, Shafer Lab (AID 2284049; active means hit-call score of the fitted dose curve at least 0.9, where 1 is the maximum; inactive means score below 0.9)
Procedure, shortened: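 Continuous 12-day exposure of rat cortical cultures, starting at plating, on MEA plates. Endpoint: electrodes participating in network-spike peaks, AUC across DIV 5–12, DMSO as negative control.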

Structure (SMILES) | outcome
O=C(O)C(F)(F)OC(F)(F)C(F)(F)OC(F)(F)F | inactive
O=C(O)C=CC(F)(C(F)(F)F)C(F)(F)F | inactive
O=C(O)C(F)(F)OC(F)(F)C(F)(F)OC(F)(F)C(=O)O | inactive

Tested on: DIO2 (gene 1734)
Assay: CCTE_GLTED_hDIO2: CCTE's human Deiodinase 2 (DIO2) Inhibition Assay, Great Lakes Toxicology and Ecology Division (GLTED) Lab (AID 2284050)
Procedure, shortened: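 Triplicate cell-free incubations (3 h) of human DIO2 with chemical preceded colorimetric Sandell-Kolthoff quantitation of liberated iodide; DMSO served as negative control for curve fitting.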

Structure (SMILES) | AC50 | outcome
CC1(C)CN=C(NN=C(/C=C/c2ccc(C(F)(F)F)cc2)/C=C/c2ccc(C(F)(F)F)cc2)NC1 | 18.8 µM (active) | 
CCNc1nc(Cl)nc(NC(C)(C)C)n1 |  | inactive
COC(=O)C(F)(F)C(F)(F)OC(F)(C(F)(F)F)C(F)(F)OC(F)=C(F)F (centres undefined) | 18.2 µM (active) | 
CCCCCCCc1ccc(O)cc1 | 136 µM (active) | 
O=c1ssc(Cl)c1Cl | 13.8 µM (active) | 

Tested on: not listed separately
Assay: CCTE_Shafer_MEA_dev_spike_duration_mean: CCTE's Neural Network Formation Assay for Mean Spike Duration, Shafer Lab (AID 2284051; active means hit-call score of the fitted dose curve at least 0.9, where 1 is the maximum; inactive means score below 0.9;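 further: mean network spike duration pooled as area under curve over DIV 5 to 12 recordings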)
Procedure, shortened: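 Readout is the average length of network spikes, clustered firing across electrodes, summed over DIV 5, 7, 9 and 12 as area under the curve. Neurons from rat cortex developed networks on MEA plates under continuous 12-day exposure.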

Structure (SMILES) | outcome
O=C(O)C(F)(F)OC(F)(F)C(F)(F)OC(F)(F)F | inactive
O=C(O)C=CC(F)(C(F)(F)F)C(F)(F)F | inactive
O=C(O)C(F)(F)OC(F)(F)C(F)(F)OC(F)(F)C(=O)O | inactive

Tested on: not listed separately
Assay: CCTE_Shafer_MEA_dev_network_spike_duration_std: CCTE's Neural Network Formation Assay for Standard Deviation of Network Spike Duration, Shafer Lab (AID 2284052; active means hit-call score of the fitted dose curve at least 0.9, where 1 is the maximum; inactive means score below 0.9;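 further: area under curve of spike duration SD across recording days 5 to 12; hits are decreases in network spike duration SD versus DMSO vehicle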)
Procedure, shortened: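 Read-out is the trapezoidal area-under-the-curve across recordings made on days 5, 7, 9 and 12, fitted in the negative direction against DMSO baseline. Neurons were primary rat cortical cells treated from day 0, with treatment renewed at each feed.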

Structure (SMILES) | outcome
O=C(O)C(F)(F)OC(F)(F)C(F)(F)OC(F)(F)F | inactive
O=C(O)C=CC(F)(C(F)(F)F)C(F)(F)F | inactive
O=C(O)C(F)(F)OC(F)(F)C(F)(F)OC(F)(F)C(=O)O | inactive

Tested on: not listed separately
Assay: CCTE_Shafer_MEA_dev_per_network_spike_spike_percent: CCTE's Neural Network Formation Assay for Percent of Spikes in a Network Spike, Shafer Lab (AID 2284054; active means hit-call score of the fitted dose curve at least 0.9, where 1 is the maximum; inactive means score below 0.9)
Procedure, shortened: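 Developing networks of rat cortical neurons are dosed at day 0 and recorded extracellularly four times up to day 12. The endpoint is the area under the curve of percent spikes in network spikes, fitted in the negative direction relative to DMSO.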

Structure (SMILES) | outcome
O=C(O)C(F)(F)OC(F)(F)C(F)(F)OC(F)(F)F | inactive
O=C(O)C=CC(F)(C(F)(F)F)C(F)(F)F | inactive
O=C(O)C(F)(F)OC(F)(F)C(F)(F)OC(F)(F)C(=O)O | inactive

Tested on: DIO3 (gene 1735)
Assay: CCTE_GLTED_hDIO3: CCTE's human Deiodinase 3 (DIO3) Inhibition Assay, Great Lakes Toxicology and Ecology Division (GLTED) Lab (AID 2284055);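 on AC50: potency is for inhibition seen as loss of released iodide signal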
Procedure, shortened: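 Steps: incubate adenovirus-produced hDIO3 with chemical for 3 hours; detect freed iodide via cerium-arsenic Sandell-Kolthoff colorimetry; compare with DMSO baseline.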

Structure (SMILES) | AC50 | outcome
O=S(=O)(F)C(F)(F)C(F)(F)C(F)(F)C(F)(F)C(F)(F)C(F)(F)C(F)(F)C(F)(F)F | 28.4 µM (active) | 
CC1(C)CN=C(NN=C(/C=C/c2ccc(C(F)(F)F)cc2)/C=C/c2ccc(C(F)(F)F)cc2)NC1 |  | inactive
CCNc1nc(Cl)nc(NC(C)(C)C)n1 | 11.4 µM (active) | 
COC(=O)C(F)(F)C(F)(F)OC(F)(C(F)(F)F)C(F)(F)OC(F)=C(F)F (centres undefined) | 3.1 µM (active) | 
CCCCCCCc1ccc(O)cc1 | 81.2 µM (active) | 
O=c1ssc(Cl)c1Cl | 3.57 µM (active) | 

Tested on: not listed separately
Assay: CCTE_Shafer_MEA_acute_AB: CCTE's Alamar Blue Assay for Cytotoxicity in the Neural Acute Assay, Shafer Lab (AID 2284069);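 further: active compounds lower the viability signal compared with DMSO wells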
Procedure, shortened: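 Metabolic activity in chemically exposed rat cortical neurons (MEA cultures, day 13/15 post-plating) measured via CellTiter Blue resazurin reduction, 544/590 nm fluorescence; fitted relative to DMSO, with signal loss indicating reduced viability.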

Structure (SMILES) | outcome
CCC(C)(C)c1ccc(O)cc1 | inactive
[N-]=[N+]=[N-] | inactive
CC(Cl)(Cl)C(=O)O | inactive
COCCOCCO | inactive
ClC(Cl)(Cl)c1ccccc1 | inactive
CCOP(=S)(Oc1ccc([N+](=O)[O-])cc1)c1ccccc1 (centres undefined) | inactive
c1ccc2c(c1)Nc1ccccc1S2 | inactive

Tested on: not listed separately
Assay: CCTE_Shafer_MEA_acute_LDH: CCTE's Lactate Dehydrogenase Assay for Cytotoxicity in the Neural Acute Assay, Shafer Lab (AID 2284086);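 further: active means LDH release rises above DMSO vehicle level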
Procedure, shortened: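 Cytotoxicity readout: spectrophotometric LDH activity in supernatant of rat primary cortical neurons, post-plating day 13 or 15, sampled after 40 min compound exposure; signal gain relative to DMSO baseline.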

Structure (SMILES) | outcome
[N-]=[N+]=[N-] | inactive
CC(Cl)(Cl)C(=O)O | inactive
Nc1ccc2ccccc2c1 | inactive
COP(=O)(CCC(=O)NCO)OC | inactive
COCCOCCO | inactive
ClC(Cl)(Cl)c1ccccc1 | inactive
CCOP(=S)(Oc1ccc([N+](=O)[O-])cc1)c1ccccc1 (centres undefined) | inactive
Cc1ccc(N)cc1N | inactive

Tested on: not listed separately
Assay: CCTE_Shafer_MEA_dev_mutual_information_norm: CCTE's Neural Network Formation Assay for Mutual Information Normalization, Shafer Lab (AID 2284091; active means hit-call score of the fitted dose curve at least 0.9, where 1 is the maximum; inactive means score below 0.9)
Procedure, shortened: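 Exposure of primary rat cortical neurons began at plating and ran to DIV 12, with full media and treatment renewal after DIV 5 and 9 recordings. Mutual information AUC (DIV 5–12) was analysed for loss versus DMSO.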

Structure (SMILES) | outcome
O=C(O)C(F)(F)OC(F)(F)C(F)(F)OC(F)(F)F | inactive
O=C(O)C=CC(F)(C(F)(F)F)C(F)(F)F | inactive
O=C(O)C(F)(F)OC(F)(F)C(F)(F)OC(F)(F)C(=O)O | inactive

Tested on: not listed separately
Assay: CCTE_Shafer_MEA_dev_correlation_coefficient_mean: CCTE's Neural Network Formation Assay for Mean Correlation Coefficient, Shafer Lab (AID 2284093; active means hit-call score of the fitted dose curve at least 0.9, where 1 is the maximum; inactive means score below 0.9;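 on AC50: well mean pairwise spike train correlation integrated as AUC over recording days 5 to 12; potency fitted for loss of correlation relative to DMSO vehicle wells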)
Procedure, shortened: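 Read-out: well-mean correlation coefficient of spike trains between electrode pairs, collapsed over four recording days as trapezoidal area-under-the-curve. Developing rat cortical neuron networks grown on MEAs received test chemical continuously from plating.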

Structure (SMILES) | AC50 | outcome
O=C(O)C(F)(F)OC(F)(F)C(F)(F)OC(F)(F)F | 3.78 µM (active) | 
O=C(O)C=CC(F)(C(F)(F)F)C(F)(F)F |  | inactive
O=C(O)C(F)(F)OC(F)(F)C(F)(F)OC(F)(F)C(=O)O |  | inactive
